Screens: PubChem, several laboratories
aDG glyco up = alpha-DG glycosylation activation; Pro5-aDG cells, alpha-DG glycosylation AlphaScreen (IIH6); 0% Pro5, 100% B10-LARGE cell signal; activation, % at 10 µM; 0.22% of 360,000 active;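 active means activation of at least 8% versus controls, or a plate z-score of at least 8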;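 further: Pro5 are CHO cells carrying HIG-tagged alpha-DG that lacks glycosylation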
EBV LMP1 NFkB = reduces LMP1-driven NF-kappaB luciferase signal | LMP1-induced NF-kappaB luciferase reporter cells, luminescence | inhibition, % at 12.5 µM | 0.69% of 350,000 active; in the data active means inhibition above about 41%;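 further: 0% = neutral control wells and 100% = reference inhibitor control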
TROY signal inh = blocks TROY-dependent signaling in reporter cells; Q293 LMP1-TROYcd NF-kB luciferase reporter, 4 h; inhibition, % at 10 µM; 0.98% of 360,000 active; AID 1347056;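 active means compounds whose plate-normalised and pattern-corrected inhibition of the luciferase reporter signal at the single screening dose is 50% or more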
TWEAK Fn14 block = TWEAK-Fn14 signaling inhibition; TWEAK-stimulated Fn14 reporter cells, luciferase luminescence, 8 h; inhibition, % at 10 µM; 2% of 360,000 active; AID 1159606; in the data active means inhibition above about 50%
LGR2 antag = inhibitors of bursicon-induced Drosophila LGR2 receptor cAMP signaling. AID 720647. HEK293 LGR2, CRE-luciferase, bursicon-stimulated, 4 h. 0.35% of 380,000 active. inhibition, % at 9.99 µM;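 active means drop in luminescence signal, shown as inhibition above about 50% in the replicate tests, limit read from the data, passing the limit was not always enough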;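 further: agonist challenge used bursicon conditioned medium at about half maximal strength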
HSP90 refold inh = inhibitors of HSP90 luciferase refolding in rabbit reticulocyte lysate | inhibition, % at 5.6 µM | luciferase refolding luminescence, 3 h | 0.91% of 290,000 active;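 active means inhibition above the screen-wide mean plus 3 SD, computed separately per campaign, cut at about 16% in these data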;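 further: 0% = DMSO wells and 100% = 60 µM geldanamycin wells; inhibitors lower the luminescence because luciferase stays unfolded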
Starred values were filed as active, the others as inactive; ! = a repeat was not active. This is a sample that favours compounds with a hit; in the whole collection about 2.6% have one here.

For COc1ccc(C(NC(C)=O)c2cc(Cl)c3cccnc3c2O)cc1 (stereo not drawn) the results were aDG glyco up 0, EBV LMP1 NFkB 42*, TROY signal inh 23, TWEAK Fn14 block 30, LGR2 antag 21 and HSP90 refold inh 11.
C=C1C(=O)C23C(O)C1CCC2C12CCCC(C)(COC(C)=O)C1C(O)C3(O)OC2 (stereo not drawn) was read as aDG glyco up 0, EBV LMP1 NFkB inconclusive, TROY signal inh 77*, TWEAK Fn14 block 101* and LGR2 antag 98*.
FC(F)(F)c1ccccc1-n1c(-c2cnccn2)n[nH]c1=S was read as aDG glyco up 0, EBV LMP1 NFkB 3, TROY signal inh 65*, TWEAK Fn14 block 84* and HSP90 refold inh 7.
Screening CC(C)N=C(NC#N)SCc1ccccc1F returned aDG glyco up 0, EBV LMP1 NFkB -8, TROY signal inh 3, TWEAK Fn14 block 15, LGR2 antag 9 and HSP90 refold inh 1.
Screening Cc1ccc(C(=O)N/N=C/c2c(O)ccc3ccccc23)cn1 returned aDG glyco up 0, EBV LMP1 NFkB 65*, TROY signal inh -10, TWEAK Fn14 block 9, LGR2 antag 6 and HSP90 refold inh -11.
Screening C[C@@H]1CN([C@@H](C)CO)S(=O)(=O)c2ccc(C3=CCCCC3)cc2O[C@@H]1CN(C)S(=O)(=O)c1cn(C)cn1 returned LGR2 antag -11.
Screening O=C(C[C@H]1C[C@H](C(=O)N2CCCCC2)[C@@]2(CCc3ccccc3)c3[nH]c4ccc(Cl)cc4c3CCN2C1=O)NCCc1ccccn1 returned aDG glyco up 0, EBV LMP1 NFkB 20, TROY signal inh 63* and TWEAK Fn14 block 69*.
Screening CNC[C@H]1Oc2ccc(NC(=O)Nc3ccc(F)cc3)cc2CC(=O)N([C@@H](C)CO)C[C@@H]1C returned LGR2 antag -12.
Screening CCOC(=O)Cc1csc(NC(=O)c2ccc(Br)s2)n1 returned HSP90 refold inh 16*.
For CCOc1ccc(-c2nnc(-c3cccs3)o2)cc1 the results were aDG glyco up 0, EBV LMP1 NFkB 8, TROY signal inh 22, TWEAK Fn14 block 63* and HSP90 refold inh 9.
`Cc1ccc(C(=O)Nc2ccc(N3CCCCC3)cc2)cc1` gave aDG glyco up 0, EBV LMP1 NFkB -28, TROY signal inh -36 and TWEAK Fn14 block 13.
Screening COc1ccc(-c2cn[nH]c2-c2ccc(OCc3ccc([N+](=O)[O-])cc3)cc2O)cc1 returned aDG glyco up 0, EBV LMP1 NFkB 25, TROY signal inh 38, TWEAK Fn14 block 78*, LGR2 antag 42 and HSP90 refold inh 3.
`O=C(NNc1nc2ccc(Cl)cc2s1)c1cc(-c2cccs2)nc2ccccc12` gave aDG glyco up 0, EBV LMP1 NFkB 27, TROY signal inh 39, TWEAK Fn14 block 58* and HSP90 refold inh 0.
Cc1nc(Nc2nc(CSc3ccc(Cl)cc3)cc(=O)[nH]2)nc2ccccc12 was read as aDG glyco up 0, EBV LMP1 NFkB -1, TROY signal inh -7, TWEAK Fn14 block -5, LGR2 antag -5 and HSP90 refold inh -4.
For Cc1ccc(Cl)cc1N1CCN(C(=O)c2cc3c(=O)[nH]c4ccccc4c3n2C)CC1 the results were aDG glyco up 4, EBV LMP1 NFkB 33, TROY signal inh -5, TWEAK Fn14 block -15, LGR2 antag 64* and HSP90 refold inh 1.
For CCN(CC)c1ccc(NC(=O)CSc2nc3ccccc3c(=O)n2-c2cc(S(=O)(=O)N(C)C)ccc2C)cc1 the results were aDG glyco up -1, EBV LMP1 NFkB 6, TROY signal inh -2, TWEAK Fn14 block -37, LGR2 antag -2 and HSP90 refold inh 16*.
Screening CNC[C@H]1OCCCC[C@H](C)Oc2ccc(NS(=O)(=O)c3cccs3)cc2C(=O)N([C@H](C)CO)C[C@@H]1C returned LGR2 antag 32.
Screening C[C@@H]1CN([C@H](C)CO)C(=O)c2cc(NS(=O)(=O)c3ccccc3)ccc2O[C@@H](C)CCCCO[C@@H]1CN(C)S(C)(=O)=O returned LGR2 antag 9.
CC1=NN(c2cccc(C(=O)O)c2)C(=O)/C1=C\C=C\c1ccco1 was read as aDG glyco up 0, EBV LMP1 NFkB 4, TROY signal inh -38, TWEAK Fn14 block -7, LGR2 antag -155 and HSP90 refold inh -1.
Screening Cc1ccc(/C=C2\SC(N3CCCC3)=NC2=O)cc1 returned LGR2 antag -69 and HSP90 refold inh -1.
Screening O=C(c1ccccc1)c1ccc(Cn2cc(-c3ccccc3)nn2)cc1 returned aDG glyco up 4.5*, EBV LMP1 NFkB 3, TROY signal inh -21, TWEAK Fn14 block 35, LGR2 antag -40 and HSP90 refold inh -2.
Screening COc1cccc(/C=C2/CCC(CN(C)C)C2=O)c1 (stereo not drawn) returned aDG glyco up 0, EBV LMP1 NFkB -22, TROY signal inh 10 and TWEAK Fn14 block 86*.
Cc1ccc(NC2CCCN(C(=O)C3CCCCC3)C2)cc1C (stereo not drawn) was read as aDG glyco up 1, EBV LMP1 NFkB -9, TROY signal inh -21, TWEAK Fn14 block 69*, LGR2 antag -3 and HSP90 refold inh -3.
`COc1ccc(-c2cc3ccc(OC)cc3cn2)cc1` gave aDG glyco up 0, EBV LMP1 NFkB 22, TROY signal inh 42, TWEAK Fn14 block 86* and LGR2 antag 67*.
`Cc1ccccc1S(=O)(=O)N1CC[C@@H]2[C@H](CO)Nc3ccc(-c4ccccc4)cc3[C@@H]21` gave LGR2 antag 22.
Screening COc1ccc(C(=O)/C=C/Nc2cccc(O)c2)cc1 returned aDG glyco up 0, EBV LMP1 NFkB -35, TROY signal inh -50, TWEAK Fn14 block 52* and HSP90 refold inh -2.
`CCc1ccc(C(=O)COC(=O)c2nn(C)c(=O)c3ccccc23)cc1` gave aDG glyco up 0, EBV LMP1 NFkB 8, TROY signal inh 6, TWEAK Fn14 block -2, LGR2 antag -20 and HSP90 refold inh -1.
For C[C@@H]1CN([C@@H](C)CO)C(=O)c2cc(C#C[C@@H](C)O)cnc2O[C@H]1CN(C)C(=O)Cc1ccncc1 the results were LGR2 antag -2.
Screening COc1ccc(C(=O)NNC(=O)c2ccccn2)cc1 returned aDG glyco up 0, EBV LMP1 NFkB -15, TROY signal inh 87*, TWEAK Fn14 block 102* and HSP90 refold inh 75*.
C[C@H](CO)N1C[C@H](C)[C@H](CN(C)Cc2ccc(C(F)(F)F)cc2)OCCCC[C@H](C)Oc2ccc(NC(=O)c3ccccc3)cc2C1=O was read as LGR2 antag 10.
Screening CC1(C)Nc2ccccc2C(=O)N1c1ccccc1 returned aDG glyco up 0, EBV LMP1 NFkB 62*, TROY signal inh -20, TWEAK Fn14 block -9, LGR2 antag -20 and HSP90 refold inh -3.
